# PubChem BioAssay AID624325 (Sanford-Burnham Center for Chemical Genomics, 2012)
# Out of some 2,300 compounds screened, about 1,000 (43%) were called active. The set was probably picked from earlier hits. Not all results are given here. A number with no mark means an inactive call.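 Rule for the calls: active = compounds inhibiting the enzyme by at least 50% at 15 µM in any one of the replicates; inactive = the rest.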
# Target: Fatty acid synthase (Homo sapiens) (UniProt P49327)
# Assay: FAS thioesterase domain inhibitors, confirmation, biochemical, fluorescence intensity, single concentration (AID 624325);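 note: 0% = enzyme with DMSO only and 100% = wells lacking enzyme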
# Settings: recombinant FAS-TE, OMFH fluorogenic substrate, at 15 µM, hits give high values
# Sequence of Fatty acid synthase (Homo sapiens) (P49327 whole entry, looked up, the tested form may be a part): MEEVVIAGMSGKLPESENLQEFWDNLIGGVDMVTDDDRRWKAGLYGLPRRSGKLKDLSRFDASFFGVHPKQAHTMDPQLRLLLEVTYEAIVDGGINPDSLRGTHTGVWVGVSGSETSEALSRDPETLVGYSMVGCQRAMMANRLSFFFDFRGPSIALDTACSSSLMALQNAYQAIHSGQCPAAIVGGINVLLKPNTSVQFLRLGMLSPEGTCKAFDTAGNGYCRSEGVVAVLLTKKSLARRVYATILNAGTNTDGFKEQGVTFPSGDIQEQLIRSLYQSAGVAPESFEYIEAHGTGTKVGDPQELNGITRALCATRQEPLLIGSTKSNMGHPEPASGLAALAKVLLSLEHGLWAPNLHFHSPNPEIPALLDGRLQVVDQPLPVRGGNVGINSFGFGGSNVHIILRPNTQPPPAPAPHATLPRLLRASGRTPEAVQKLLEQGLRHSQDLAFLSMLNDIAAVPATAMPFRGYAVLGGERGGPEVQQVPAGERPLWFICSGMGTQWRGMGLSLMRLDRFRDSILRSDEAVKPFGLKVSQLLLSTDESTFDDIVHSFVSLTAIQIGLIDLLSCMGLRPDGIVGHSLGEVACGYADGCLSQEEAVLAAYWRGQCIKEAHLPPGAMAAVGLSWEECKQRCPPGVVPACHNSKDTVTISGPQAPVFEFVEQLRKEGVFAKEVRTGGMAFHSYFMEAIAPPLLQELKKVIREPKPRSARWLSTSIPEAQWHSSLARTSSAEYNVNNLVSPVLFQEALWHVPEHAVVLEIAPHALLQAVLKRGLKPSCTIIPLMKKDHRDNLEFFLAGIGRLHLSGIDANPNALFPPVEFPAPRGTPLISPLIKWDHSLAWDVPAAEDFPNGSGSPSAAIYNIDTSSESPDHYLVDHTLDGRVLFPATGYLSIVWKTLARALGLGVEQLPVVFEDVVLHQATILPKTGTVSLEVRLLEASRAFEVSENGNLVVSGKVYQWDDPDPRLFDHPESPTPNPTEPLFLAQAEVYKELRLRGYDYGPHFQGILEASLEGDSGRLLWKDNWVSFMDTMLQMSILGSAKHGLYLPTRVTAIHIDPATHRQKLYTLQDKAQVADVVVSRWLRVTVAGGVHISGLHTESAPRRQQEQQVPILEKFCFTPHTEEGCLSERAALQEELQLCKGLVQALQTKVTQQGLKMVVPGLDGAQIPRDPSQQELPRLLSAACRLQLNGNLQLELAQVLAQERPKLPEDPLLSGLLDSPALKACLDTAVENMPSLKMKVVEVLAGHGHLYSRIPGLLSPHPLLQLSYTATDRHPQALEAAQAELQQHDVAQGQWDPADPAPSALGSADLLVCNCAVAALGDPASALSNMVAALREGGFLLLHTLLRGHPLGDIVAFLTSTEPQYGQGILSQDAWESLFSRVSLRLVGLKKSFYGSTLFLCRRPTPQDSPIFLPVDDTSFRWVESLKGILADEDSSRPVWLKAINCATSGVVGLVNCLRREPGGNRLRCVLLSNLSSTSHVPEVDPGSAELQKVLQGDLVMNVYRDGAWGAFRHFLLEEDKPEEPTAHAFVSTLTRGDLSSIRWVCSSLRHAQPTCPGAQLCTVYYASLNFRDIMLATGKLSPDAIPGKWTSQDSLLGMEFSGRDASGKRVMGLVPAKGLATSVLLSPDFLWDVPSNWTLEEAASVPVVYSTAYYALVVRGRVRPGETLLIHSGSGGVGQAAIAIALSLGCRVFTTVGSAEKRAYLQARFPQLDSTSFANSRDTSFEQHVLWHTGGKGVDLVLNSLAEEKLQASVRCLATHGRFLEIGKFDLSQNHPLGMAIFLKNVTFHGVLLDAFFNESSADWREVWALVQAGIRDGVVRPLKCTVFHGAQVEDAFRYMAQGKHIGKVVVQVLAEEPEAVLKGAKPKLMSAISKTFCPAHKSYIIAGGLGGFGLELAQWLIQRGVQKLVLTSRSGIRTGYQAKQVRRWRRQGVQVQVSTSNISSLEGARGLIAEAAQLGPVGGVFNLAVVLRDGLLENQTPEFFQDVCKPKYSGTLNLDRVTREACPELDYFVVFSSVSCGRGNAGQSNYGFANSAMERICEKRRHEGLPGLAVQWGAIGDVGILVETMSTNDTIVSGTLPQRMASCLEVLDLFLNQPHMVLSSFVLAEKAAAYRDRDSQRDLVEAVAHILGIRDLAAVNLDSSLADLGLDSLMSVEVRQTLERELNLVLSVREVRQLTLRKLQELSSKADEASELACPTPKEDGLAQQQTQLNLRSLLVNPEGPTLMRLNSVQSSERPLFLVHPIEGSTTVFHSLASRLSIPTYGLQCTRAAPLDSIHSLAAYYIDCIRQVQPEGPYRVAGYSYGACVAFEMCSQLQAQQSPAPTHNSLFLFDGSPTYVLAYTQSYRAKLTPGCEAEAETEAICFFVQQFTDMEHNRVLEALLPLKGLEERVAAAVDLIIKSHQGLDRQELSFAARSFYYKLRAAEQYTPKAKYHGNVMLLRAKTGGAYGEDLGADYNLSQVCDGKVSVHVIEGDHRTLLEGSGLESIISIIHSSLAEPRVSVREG
row,SMILES,inhibition
1,Nc1c(-c2cccc(Cl)c2)cnn1-c1cccc([N+](=O)[O-])c1,48.9% (active)
2,COc1ccc2nc(Nc3nc4cc5c(cc4s3)OCCO5)sc2c1,17.9%
3,COc1ccc([N+](=O)[O-])cc1NC(=O)COC(=O)/C=C/c1ccco1,70.8% (active)
4,CCOC(=O)N1CCN(Cc2nc3ccc([N+](=O)[O-])cc3c(=O)n2-c2cccc(OC)c2)CC1,76.1% (active)
5,Cc1ccc(N2C(=O)C3C(c4ccccc4)(C2=O)C3(c2ccccc2)c2ccccc2)cc1 (stereo not given),4.09%
6,O=C(c1ccc(Cl)c([N+](=O)[O-])c1)N1CCN(c2ccccc2)CC1,58.3% (active)
7,O=C(c1ccc2c(c1)N(Cc1ccc(F)cc1)C(=O)c1ccccc1S2(=O)=O)N1CCN(c2ccccn2)CC1,21.2%
8,CN(C)c1ccc(/C=C/C(=O)c2ccc(C(C)(C)C)cc2)cc1[N+](=O)[O-],33%
9,O=C1OCCN1C(=O)[C@H]1[C@H](c2ccc(Cl)cc2)C(c2cccc(Cl)c2)=NN1c1ccc(Br)cc1,15.5%
10,O=C(NCc1ccc2c(c1)OCO2)c1cc([N+](=O)[O-])ccc1N1CCOCC1,54% (active)
11,Cc1ccc(C)c(NC(=O)CSc2nc3c(oc4ccccc43)c(=O)n2-c2ccccc2)c1,31.1%
12,CC(=O)c1sc(N/N=C/c2ccc(C(C)C)cc2)nc1C,19.8%
13,CCCc1cc(-c2nc(-c3ccc(C)cc3)cs2)ccn1,46.9%
14,COC(=O)c1cc(C(=O)NC(C)C2CC3CCC2C3)cc([N+](=O)[O-])c1 (stereo not given),59.5% (active)
15,O=[N+]([O-])c1cc(Br)c(O)c(/C=N/Nc2nc3ccccc3s2)c1,16.1%
16,Cc1ccc(N2C(=O)C3N=NN(CC(=O)N4N=C(c5cccc6ccccc56)CC4c4ccccc4)C3C2=O)cc1 (stereo not given),10.8%
17,CC(C)c1ccc2c(c1)c(SC(C)(C)C)c(CC(C)(C)C(=O)O)n2Cc1ccc(Cl)cc1,51.4% (active)
18,COc1ccc(-c2nnc(SC(=O)N3c4ccccc4Sc4ccccc43)o2)cc1,13.1%
19,Cc1nc2c(OCc3ccc(Cl)cc3Cl)cccn2c1N(C)CC1CC1,50% (active)
20,CC1=CC(=C(C#N)c2nc3ccccc3s2)C=C(C)N1c1ccc(F)cc1F,-32.7%
21,COc1ccc2c(c1)[C@H]1[C@H](CO2)[C@H](c2ccccc2)[C@]2(C)C(=O)Nc3cc(F)c(F)cc3C(=O)N12,34%
22,Cc1ccc(S(=O)(=O)c2nnn3c2nc(N2CCN(c4ccccn4)CC2)c2ccccc23)cc1,25.4%
23,CC1(C(=O)NS(=O)(=O)c2ccc(C#N)cc2)CCN1C(=O)c1ccc(C2CCCCC2)cc1 (stereo not given),71.8% (active)

row,SMILES,inhibition
1,COc1ccc([N+](=O)[O-])cc1N(CC(O)Cn1nnc2ccccc21)S(=O)(=O)c1ccc(C)cc1 (stereo not given),65.3% (active)
2,O=C(Nc1ccccc1Cl)/C(Cl)=C(\Cl)S(=O)c1ccccc1 (stereo not given),76.4% (active)
3,Cc1cccc(N2C(=O)N3[C@H](c4ccc(F)cc4)[C@@H]4C(=O)N(C5CCCCC5)C(=O)[C@@H]4[C@]3(Cc3ccccc3)C2=O)c1,10.1%
4,O=C(NCCC1=CCCCC1)c1ccc(Cl)c([N+](=O)[O-])c1,61.2% (active)
5,O=C(Nc1ccc2ccccc2c1)/C(=C/c1cccc(Br)c1)NC(=O)c1ccco1,27.6%
6,O=C(Nc1cccc(Cl)c1)c1cc([N+](=O)[O-])ccc1N1CCN(CCO)CC1,66.5% (active)
7,Cc1ccc(S/C(=N\S(=O)(=O)c2ccc(Cl)cc2)c2ccccc2)cc1,29.6%
8,Cc1cc(C(=O)N/N=C/c2cc([N+](=O)[O-])cc(C)c2O)n[nH]1,72.6% (active)
9,Cc1cccc(CS(=O)(=O)c2ncc(Cl)c(C(=O)Nc3ccc(F)cc3)n2)c1,53.2% (active)
10,O=C1[C@H]2[C@@H](c3ccc(F)cc3)N3C(=O)N(c4ccc(C(F)(F)F)cc4)C(=O)[C@@]3(Cc3ccccc3)[C@H]2C(=O)N1C1CCCCC1,17.3%
11,COc1ccc(NS(=O)(=O)c2cc(NC(=O)c3ccc(S(=O)(=O)N(C)C)cc3)ccc2N2CCOCC2)cc1,9.83%
12,Fc1ccc(-n2c(Cc3ccccc3)nnc2SCc2nc(-c3ccc(Cl)cc3)no2)cc1,51.8% (active)
13,CCN1C(=O)[C@H]2[C@@H](c3ccc(SC4CCCCC4)c(OC)c3)N[C@@](Cc3ccccc3)(C(=O)OC)[C@H]2C1=O,15.5%
14,Cc1cccc([C@@H]2[C@@H]3C(=O)N(Cc4ccccc4)C(=O)[C@@H]3[C@]3(Cc4ccc(Cl)cc4)C(=O)N(c4cccc(Cl)c4)C(=O)N23)c1,11.9%
15,CCOc1ccc(Nc2nc(Cl)nc(N3CCN(c4ccc(OC)cc4)CC3)n2)cc1,12.5%
16,O=C(C[C@H]1C[C@H](C(=O)N2CCOCC2)[C@@]2(CCC3CCCC3)c3[nH]c4ccc(Cl)cc4c3CCN2C1=O)NCc1ccco1,27.4%
17,O=C(COC(=O)c1cc([N+](=O)[O-])ccc1NCc1ccccc1)NC1CCCCC1,37.6% (active)
18,O=C(Nc1ccc(C2CC2(Cl)Cl)cc1)c1cccc([N+](=O)[O-])c1 (stereo not given),19.8%
19,O=S(=O)(Nc1cccc(-n2cnnn2)c1)c1cnc(Cl)c(Cl)c1,68% (active)
20,COc1ccc(C2Nc3ccccc3C(=O)N2c2ccc(Cl)cc2)cc1Cn1cc([N+](=O)[O-])cn1 (stereo not given),41.9%
21,CCCCCCCCCCCCN1[C@@H](CC(C)=O)c2cc(F)cc(F)c2S1(=O)=O,9.68%
22,O=C(N/N=C/c1cc([N+](=O)[O-])ccc1O)/C(=C\c1cccs1)NC(=O)c1ccccc1,42.4% (active)
23,CCN1C(=O)[C@H]2[C@@H](c3ccc(-c4ccc(F)cc4)cc3)N[C@@](Cc3ccccc3)(C(=O)OC)[C@H]2C1=O,43.4%

row,SMILES,inhibition
1,O=C(Nc1cccc(S(=O)(=O)Nc2ccc(Cl)cc2)c1)c1ccc2c(c1)OCCO2,37.6%
2,O=C(Nc1ccc(C(F)(F)F)cc1)c1cccc(-n2cnnn2)c1,65.5% (active)
3,CCOC1=C2[C@H]([C@H]3C(=O)N(c4ccccc4)C(=O)[C@H]3C1)[C@@H](c1ccccc1)N(S(=O)(=O)c1ccc(C)cc1)[C@H]2c1ccccc1,32.3%
4,O=C(Cc1ccc(Cl)c(Cl)c1)Nc1ccc(SC(F)F)cc1,37.6%
5,COCCNC(=O)CCCn1c(=O)c2ccccc2n(Cc2cccc([N+](=O)[O-])c2)c1=O,37.5% (active)
6,O=S(=O)(c1ccc(F)cc1)n1ccc(-c2cnc(-c3ccccc3)s2)n1,14.5%
7,O=C(/C=C/c1cccc([N+](=O)[O-])c1)NCCSCc1ccco1,73.2% (active)
8,COc1ccc([C@@H]2[C@@H]3C(=O)N(C(C)(C)C)C(=O)[C@@H]3[C@]3(Cc4ccccc4)C(=O)N(c4cccc(Br)c4)C(=O)N23)cc1,46.4% (active)
9,COc1ccc(NS(=O)(=O)c2cc(NC(=O)/C=C/c3cc(OC)c(OC)c(OC)c3)ccc2N2CCCCC2)cc1,19.7%
10,CCCCOC(=O)CNc1nnc(SCC(=O)OCC)[nH]c1=O,51% (active)
11,Cc1cccc(N=C2NC(=O)/C(=C/c3cn(C)c4ccccc34)S2)c1,-6.27%
12,COc1ccc(-c2csc3nc(-c4ccccc4F)oc(=O)c23)cc1OC,57.9% (active)
13,CCOc1cc(/C=C(/C#N)c2ccc(Cl)cc2)cc(Cl)c1OCC(=O)O,63% (active)
14,C#CCN(C[C@H]1[C@H](OC(=O)NC2CCCC2)[C@H](OC(=O)NC2CCCC2)C[C@H]2C(=O)N(c3ccccc3)C(=O)[C@@H]12)S(=O)(=O)c1ccc(C)cc1,48.3% (active)
15,Cc1ccc(C(=O)N/C(=C\c2cn(S(=O)(=O)N(C)C)c3ccccc23)C(=O)N2CCCC2)cc1,88.2% (active)
16,Cc1ccc(NC(=O)c2nc[nH]c2C(=O)N[C@@H](CCCCNC(=O)OC(C)(C)C)C(=O)OC(C)(C)C)cc1,83.9% (active)
17,CC(NC(=O)Nc1cccc([N+](=O)[O-])c1)c1ccc2c(c1)OCO2 (stereo not given),84.4% (active)
18,CC(=O)c1ccc(S(=O)(=O)N2CCN(c3nc4c(C)c(C)ccc4cc3C#N)CC2)cc1,32.8%
19,CCN(C(=O)CSc1ncnc2c1cnn2-c1ccccc1)C1CCS(=O)(=O)C1 (stereo not given),69.8% (active)
20,O=C(Nc1ccc(OC(F)(F)F)cc1)c1ccc2c(c1)no[n+]2[O-],14.6%
21,O=C(NCc1ccco1)/C(=C\c1cccc([N+](=O)[O-])c1)NC(=O)c1ccco1,71.9% (active)
22,O=C(NCCCCc1ccccc1)C1CC(c2ccc([N+](=O)[O-])cc2)=NO1 (stereo not given),59.7% (active)
23,Cc1ccc(S(=O)(=O)N2CC[C@H]3[C@@H](C2)C(=O)C[C@@H](c2ccccc2)N3S(=O)(=O)c2ccc(C)cc2)cc1,13.8%

row,SMILES,inhibition
1,Cc1cccc(-n2c(SCC(=O)Nc3cccc(S(=O)(=O)NC4=NCCCCC4)c3)nc3ccccc3c2=O)c1C,18.8%
2,O=C(Nc1ccc(N2C(=O)c3cccc4cccc(c34)C2=O)cc1)c1ccc(N2CCCCC2)c([N+](=O)[O-])c1,10.5%
3,O=C(Oc1cccc(N2C(=O)C3C4c5ccccc5C(c5ccccc54)C3C2=O)c1)c1ccco1 (stereo not given),36.3% (active)
4,CCOC(=O)c1ccc(NC(=O)c2nc[nH]c2C(=O)N[C@@H](CCCCNC(=O)OC(C)(C)C)C(=O)OC(C)(C)C)cc1,57.3% (active)
5,Cc1nn(CCOc2ccc(Br)cc2)c(C)c1[N+](=O)[O-],36.2% (active)
6,O=[N+]([O-])c1ccc(CN2CC(N3CCC(c4ccccc4)CC3)CS2(=O)=O)cc1 (stereo not given),22.4%
7,CCOC1=C2CN(S(=O)(=O)c3ccc(C)cc3)[C@H](c3cccs3)C[C@H]2[C@H]2C(=O)N(c3ccccc3)C(=O)[C@H]2C1,33%
8,COc1ccc(S(=O)(=O)N2CCCCC2)cc1NC(=O)c1cc([N+](=O)[O-])ccc1N1CCOCC1,25.8%
9,COc1ccc(C2=NN(C(=O)CSc3nc(=O)n4ccc(C)cc4n3)C(c3ccc(C)cc3)C2)cc1 (stereo not given),46% (active)
10,COc1cc(-c2noc(C3CCCN(S(=O)(=O)c4cccc(Cl)c4)C3)n2)cc(OC)c1OC (stereo not given),30.8%
11,Cc1noc(C)c1NC(=O)Nc1cccc2c1O[C@H](CN(C)C(=O)Nc1ccccc1)[C@@H](C)CN([C@H](C)CO)C2=O,61.3% (active)
12,CC(C)(C)NC(=O)NC(=O)COC(=O)Cc1ccc(Cl)cc1Cl,68.1% (active)
13,C/C(=N\Nc1nc(N2CCOCC2)nc(N2CCOCC2)n1)c1ccc([N+](=O)[O-])cc1,41.8% (active)
14,O=C(Nc1cccc([N+](=O)[O-])c1)N1CCc2ccccc2C1,65.8% (active)
15,COc1ccc([N+](=O)[O-])cc1NC(=O)c1ccc(N(Cc2ccccc2C)S(C)(=O)=O)cc1,39.2% (active)
16,O=c1oc(-c2ccco2)nc2sc3c(c12)CCCCC3,51% (active)
17,COc1cc(S(=O)(=O)N2CCOCC2)ccc1NC(=O)COc1ccc(N(C)S(=O)(=O)c2ccc(C)cc2)cc1,7.91%
18,Cc1sc2nc(-c3ccccc3F)oc(=O)c2c1C,6.55%
19,C[C@@]12C(=O)N(c3cccc(Br)c3)C(=O)N1[C@H](c1ccc(Cl)cc1)[C@@H]1C(=O)N(C3CCCCC3)C(=O)[C@@H]12,54% (active)
20,CCOc1ccc(Br)cc1S(=O)(=O)Nc1ccc(C(=O)OC(C)C(=O)N(C)c2ccccc2)cc1 (stereo not given),14.2%
21,CCCCCOC(=O)c1ccc(N2C(=O)C3C4C=CC(C4)C3C2=O)cc1 (stereo not given),51.4% (active)
